Experimental data as given in the supplement of paper PMC10849652.
The full data set covers some 7,900 targets. This sample favours those with a hit. About 0.6% of all pairs of compound and target were hits.

Experiments:
Assay in all cases: log2 fold change, soluble protein after heating vs DMSO (PISA); higher = thermal stabilisation; K562 cells, 10 uM, 30 min; active = over 0.2 and 3.5 SD of the protein, either way, in both replicates (recomputed)
erlotinib = compound: C#Cc1cccc(Nc2ncnc3cc(OCCOC)c(OCCOC)cc23)c1 [erlotinib]
In short: (§1)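 Values are thermal stability changes relative to control samples and are taken from duplicates. They are stated as log2 fold changes. Before quantification by TMTpro 16plex LC-MS/MS with equalised channel sums, K562 cells at 2×10^6 cells/mL were treated with 10 μM compound for 30 min, heated in aliquots for 3 min across 48°C-58°C, pooled, extracted in PBS with 0.5% NP-40 at 4°C, and centrifuged at 21,000xg for 90 min to give the soluble supernatant.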

[1] = compound: C/C(=N\NC(=O)C1=CC(=CC=C1)S(=O)(=O)N2CCOCC2)/C3=C(C=CC(=C3)Cl)O
In short: as §1

[2] = compound: C1=CC(=C(C=C1Cl)C2=NC3=NC=CN=C3C(=N2)NC4=CC=NC=C4)F
In short: as §1

[3] = compound: C1=CC(=CC=C1C2=NC3=C(N2)C=C(C=C3)C(=O)N)OC4=CC=C(C=C4)Cl
In short: as §1

[4] = compound: C1=CC2=C(C=CC(=C2)/C=C\3/C(=O)NC(=NCC4=CC=CS4)S3)N=C1
In short: as §1

[5] = compound: C1=CC2=NC=CN=C2C=C1/C=C/3\C(=O)NC(=O)S3
In short: as §1

[6] = compound: C1=CC=C(C=C1)C2=NC(=C(N2)C3=CC=NC=C3)C4=CC(=C(C=C4)Cl)O
In short: as §1

[7] = compound: C1=CC=C2C(=C1)C3=NNC4=CC=CC(=C43)C2=O
In short: as §1

[8] = compound: C1CCN(C1)C(=O)NC2=CC=CC(=C2)NC3=NC=C(C(=N3)NCCC4=CN=CN4)Br
In short: as §1

[9] = compound: C1CN(CCC1(CC2=CC=C(C=C2)Cl)N)C3=NC=NC4=C3C=CN4
In short: as §1

IRAK-1-4 Inhibitor I = compound: C1COCCN1CCN2C3=CC=CC=C3N=C2NC(=O)C4=CC(=CC=C4)[N+](=O)[O-] [IRAK-1-4 Inhibitor I]
In short: as §1

ibrutinib = compound: C=CC(=O)N1CCC[C@@H](n2nc(-c3ccc(Oc4ccccc4)cc3)c3c(N)ncnc32)C1 [ibrutinib]
In short: as §1

[10] = compound: CC(=O)c1cnc2ccc(-c3cc(Cl)c(O)c(Cl)c3)nc2c1N[C@H]1CC[C@H](CN(C)C)CC1
In short: as §1

ralimetinib = compound: CC(C)(C)Cn1c(N)nc2ccc(-c3[nH]c(C(C)(C)C)nc3-c3ccc(F)cc3)nc21 [ralimetinib]
In short: as §1

[11] = compound: CC(C)(O)CC(=O)NCCn1ccc2ncnc(Nc3ccc(Oc4cccc(C(F)(F)F)c4)c(Cl)c3)c21
In short: as §1

[12] = compound: CC(C)C1=C2N=C(C=C(N2N=C1)NCC3=CC=CC=C3)NCCCCCCN
In short: as §1

[13] = compound: CC(C)C[C@@H](C=O)NC(=O)[C@H](CC(C)C)NC(=O)[C@H](CC(C)C)NC(=O)OCc1ccccc1
In short: as §1

pinometostat = compound: CC(C)N(C[C@H]1O[C@@H](n2cnc3c(N)ncnc32)[C@H](O)[C@@H]1O)[C@H]1C[C@@H](CCc2nc3cc(C(C)(C)C)ccc3[nH]2)C1 [pinometostat]
In short: as §1

[14] = compound: CC1=C(C(CC(=O)N1)C2=CC=C(C=C2)C(F)(F)F)C(=O)NC3=C(C=C4C(=C3)C=NN4)F
In short: as §1

[15] = compound: CC1=C(C2=C(C=C1)C(=O)C3=CC=CC=C3N2CCCN)C
In short: as §1

Measured: log2 fold change

HMOX2 (UniProt P30519)
UniProt P30519, sequence (P30519 whole entry, looked up): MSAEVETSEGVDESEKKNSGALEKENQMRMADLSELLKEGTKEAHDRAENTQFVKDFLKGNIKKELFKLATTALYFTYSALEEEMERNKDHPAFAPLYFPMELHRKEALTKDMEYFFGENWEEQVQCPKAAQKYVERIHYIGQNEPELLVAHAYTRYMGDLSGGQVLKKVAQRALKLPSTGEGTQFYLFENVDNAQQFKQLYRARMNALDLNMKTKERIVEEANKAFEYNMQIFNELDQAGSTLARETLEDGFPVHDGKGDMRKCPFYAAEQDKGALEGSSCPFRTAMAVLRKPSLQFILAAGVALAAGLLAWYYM
inactive: erlotinib 0.065 | [1] 0.057 | [2] 0.039 | [3] -0.038 | [4] 0.024 | [5] -0.023 | [6] 0.03 | [7] 0.032 | [8] -0.04 | [9] 0.016 | IRAK-1-4 Inhibitor I -0.061 | ibrutinib -0.035 | [10] -0.092 | ralimetinib 0.081 | [11] 0.031 | [12] 0.08 | [13] 0.028 | pinometostat 0 | [14] -0.016 | [15] 0.012

FBXO6 (UniProt Q9NRD1)
UniProt Q9NRD1, sequence (Q9NRD1 whole entry, looked up): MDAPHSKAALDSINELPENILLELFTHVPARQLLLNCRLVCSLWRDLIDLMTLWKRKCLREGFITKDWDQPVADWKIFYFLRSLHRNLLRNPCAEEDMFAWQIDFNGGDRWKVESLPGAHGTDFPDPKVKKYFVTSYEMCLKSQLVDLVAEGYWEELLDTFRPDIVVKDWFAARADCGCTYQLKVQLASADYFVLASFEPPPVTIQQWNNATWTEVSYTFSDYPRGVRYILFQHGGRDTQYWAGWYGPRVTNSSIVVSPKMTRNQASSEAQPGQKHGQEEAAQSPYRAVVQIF
inactive: erlotinib -0.069 | [1] 0.046 | [2] 0.075 | [3] 0.007 | [4] 0.048 | [5] 0.007 | [6] 0.021 | [7] 0.002 | [8] -0.031 | [9] 0 | IRAK-1-4 Inhibitor I -0.015 | ibrutinib 0.015 | [10] -0.068 | ralimetinib 0.004 | [11] -0.127 | [13] -0.046 | pinometostat -0.021 | [14] -0.043 | [15] 0.068
active: [12] 0.437

GTF3C5 isoform 3 (UniProt Q9Y5Q8)
UniProt Q9Y5Q8, sequence (Q9Y5Q8 whole entry, looked up): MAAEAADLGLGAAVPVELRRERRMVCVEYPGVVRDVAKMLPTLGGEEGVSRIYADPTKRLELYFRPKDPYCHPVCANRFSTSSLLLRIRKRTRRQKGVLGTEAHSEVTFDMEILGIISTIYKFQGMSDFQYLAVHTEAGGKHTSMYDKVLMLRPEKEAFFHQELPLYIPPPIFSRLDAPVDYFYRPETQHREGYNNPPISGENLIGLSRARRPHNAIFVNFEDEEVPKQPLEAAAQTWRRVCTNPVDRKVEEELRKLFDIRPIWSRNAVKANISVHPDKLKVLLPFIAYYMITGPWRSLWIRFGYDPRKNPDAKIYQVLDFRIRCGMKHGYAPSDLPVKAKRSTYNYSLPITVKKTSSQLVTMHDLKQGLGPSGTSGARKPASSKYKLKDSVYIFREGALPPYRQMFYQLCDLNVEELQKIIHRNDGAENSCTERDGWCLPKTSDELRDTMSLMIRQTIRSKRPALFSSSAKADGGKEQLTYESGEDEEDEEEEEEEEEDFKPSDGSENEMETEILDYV
inactive: erlotinib 0.085 | [1] 0.293 | [2] -0.078 | [3] -0.049 | [5] -0.056 | [6] -0.089 | [7] 0.079 | [8] -0.067 | [9] -0.038 | IRAK-1-4 Inhibitor I -0.028 | ibrutinib 0.046 | [10] 0.047 | ralimetinib 0.01 | [11] -0.025 | [12] -0.293 | [13] 0.083 | pinometostat 0.109 | [14] 0.147 | [15] -0.171
active: [4] -0.413

GBE1 (UniProt Q04446)
UniProt Q04446, sequence (Q04446 whole entry, looked up): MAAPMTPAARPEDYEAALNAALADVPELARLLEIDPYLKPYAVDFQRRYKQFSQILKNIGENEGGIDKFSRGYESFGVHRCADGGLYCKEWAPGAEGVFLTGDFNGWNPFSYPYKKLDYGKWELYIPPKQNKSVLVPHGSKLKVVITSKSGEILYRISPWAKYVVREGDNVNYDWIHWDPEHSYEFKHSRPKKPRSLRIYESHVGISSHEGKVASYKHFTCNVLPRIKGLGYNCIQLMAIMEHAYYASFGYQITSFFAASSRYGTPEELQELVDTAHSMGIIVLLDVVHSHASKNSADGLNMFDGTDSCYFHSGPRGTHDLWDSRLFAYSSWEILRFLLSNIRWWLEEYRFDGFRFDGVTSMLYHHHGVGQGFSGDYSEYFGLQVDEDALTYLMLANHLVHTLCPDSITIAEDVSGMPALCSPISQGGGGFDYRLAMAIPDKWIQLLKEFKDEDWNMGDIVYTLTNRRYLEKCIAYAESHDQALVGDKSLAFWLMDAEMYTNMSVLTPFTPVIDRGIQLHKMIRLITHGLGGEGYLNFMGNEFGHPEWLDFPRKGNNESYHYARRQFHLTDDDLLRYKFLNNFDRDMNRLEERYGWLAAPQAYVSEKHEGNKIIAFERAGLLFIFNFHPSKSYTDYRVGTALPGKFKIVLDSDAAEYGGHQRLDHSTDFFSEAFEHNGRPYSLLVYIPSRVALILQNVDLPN
inactive: erlotinib 0.008 | [1] 0.135 | [2] 0.037 | [3] -0.057 | [4] 0.158 | [5] -0.019 | [6] -0.058 | [7] -0.03 | [8] -0.061 | [9] -0.108 | IRAK-1-4 Inhibitor I -0.241 | ibrutinib -0.026 | [10] -0.102 | ralimetinib 0.051 | [11] -0.074 | [12] -0.23 | [13] 0.027 | pinometostat 0.186 | [15] 0.04

HSPA2 (UniProt P54652)
UniProt P54652, sequence (P54652 whole entry, looked up): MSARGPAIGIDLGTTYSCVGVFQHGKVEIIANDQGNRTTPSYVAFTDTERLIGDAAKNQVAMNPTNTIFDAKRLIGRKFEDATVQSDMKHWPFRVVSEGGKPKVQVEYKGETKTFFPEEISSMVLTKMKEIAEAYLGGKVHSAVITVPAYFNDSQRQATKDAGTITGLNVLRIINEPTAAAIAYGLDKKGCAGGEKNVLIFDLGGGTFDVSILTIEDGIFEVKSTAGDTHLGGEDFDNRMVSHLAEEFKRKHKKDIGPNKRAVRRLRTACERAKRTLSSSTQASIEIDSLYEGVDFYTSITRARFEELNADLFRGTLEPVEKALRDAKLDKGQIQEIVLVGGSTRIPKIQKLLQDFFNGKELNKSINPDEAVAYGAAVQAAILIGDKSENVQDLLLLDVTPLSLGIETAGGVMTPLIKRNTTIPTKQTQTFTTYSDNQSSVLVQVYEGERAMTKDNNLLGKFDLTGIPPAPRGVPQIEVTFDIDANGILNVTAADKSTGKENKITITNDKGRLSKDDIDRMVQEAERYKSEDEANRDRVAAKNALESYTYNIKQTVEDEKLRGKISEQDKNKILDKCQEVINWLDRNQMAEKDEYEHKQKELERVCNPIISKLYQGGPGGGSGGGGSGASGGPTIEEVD
active: [12] -0.441
inactive: erlotinib 0.623 | [1] -0.047 | [3] -0.182 | [4] 0.022 | [5] 0.058 | [6] -0.095 | [7] 0.192 | IRAK-1-4 Inhibitor I 0.008 | ibrutinib -0.006 | [10] -0.28 | ralimetinib 0.01 | [13] 0.041 | pinometostat 0.05 | [14] 0.023

GPS2 (UniProt Q13227)
UniProt Q13227, sequence (Q13227 whole entry, looked up): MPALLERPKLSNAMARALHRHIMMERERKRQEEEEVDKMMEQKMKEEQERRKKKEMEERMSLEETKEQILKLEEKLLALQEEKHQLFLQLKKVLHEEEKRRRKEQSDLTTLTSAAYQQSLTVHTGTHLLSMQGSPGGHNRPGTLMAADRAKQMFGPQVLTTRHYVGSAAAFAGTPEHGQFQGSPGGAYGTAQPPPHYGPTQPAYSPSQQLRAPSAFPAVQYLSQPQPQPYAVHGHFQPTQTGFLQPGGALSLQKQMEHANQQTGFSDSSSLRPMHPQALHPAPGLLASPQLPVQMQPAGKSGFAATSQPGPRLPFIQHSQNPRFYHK
inactive: erlotinib -0.124 | [2] 0.066 | [3] -0.046 | [5] 0.05 | [6] -0.046 | [8] 0.262 | [9] 0.029 | IRAK-1-4 Inhibitor I -0.013 | ibrutinib -0.006 | ralimetinib -0.19 | [11] -0.052 | [12] 0.027 | [13] -0.069 | pinometostat 0.019 | [14] 0.006 | [15] -0.135

FGG (UniProt P02679)
UniProt P02679, sequence (P02679 whole entry, looked up): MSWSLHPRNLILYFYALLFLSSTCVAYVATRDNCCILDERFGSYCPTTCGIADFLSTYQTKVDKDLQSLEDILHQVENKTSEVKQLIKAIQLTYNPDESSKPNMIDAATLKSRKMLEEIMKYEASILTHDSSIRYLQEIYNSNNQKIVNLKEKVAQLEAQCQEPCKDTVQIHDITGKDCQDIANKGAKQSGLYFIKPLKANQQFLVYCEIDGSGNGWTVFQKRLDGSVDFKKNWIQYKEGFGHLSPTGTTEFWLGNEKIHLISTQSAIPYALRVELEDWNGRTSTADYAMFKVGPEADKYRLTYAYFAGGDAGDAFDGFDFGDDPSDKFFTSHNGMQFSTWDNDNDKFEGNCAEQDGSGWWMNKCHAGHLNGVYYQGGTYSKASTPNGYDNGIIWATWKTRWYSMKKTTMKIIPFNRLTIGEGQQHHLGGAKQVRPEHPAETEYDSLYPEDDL
inactive: [6] -0.05 | ralimetinib -0.048 | [13] 0.231

GBA2 (UniProt Q9HCG7)
UniProt Q9HCG7, sequence (Q9HCG7 whole entry, looked up): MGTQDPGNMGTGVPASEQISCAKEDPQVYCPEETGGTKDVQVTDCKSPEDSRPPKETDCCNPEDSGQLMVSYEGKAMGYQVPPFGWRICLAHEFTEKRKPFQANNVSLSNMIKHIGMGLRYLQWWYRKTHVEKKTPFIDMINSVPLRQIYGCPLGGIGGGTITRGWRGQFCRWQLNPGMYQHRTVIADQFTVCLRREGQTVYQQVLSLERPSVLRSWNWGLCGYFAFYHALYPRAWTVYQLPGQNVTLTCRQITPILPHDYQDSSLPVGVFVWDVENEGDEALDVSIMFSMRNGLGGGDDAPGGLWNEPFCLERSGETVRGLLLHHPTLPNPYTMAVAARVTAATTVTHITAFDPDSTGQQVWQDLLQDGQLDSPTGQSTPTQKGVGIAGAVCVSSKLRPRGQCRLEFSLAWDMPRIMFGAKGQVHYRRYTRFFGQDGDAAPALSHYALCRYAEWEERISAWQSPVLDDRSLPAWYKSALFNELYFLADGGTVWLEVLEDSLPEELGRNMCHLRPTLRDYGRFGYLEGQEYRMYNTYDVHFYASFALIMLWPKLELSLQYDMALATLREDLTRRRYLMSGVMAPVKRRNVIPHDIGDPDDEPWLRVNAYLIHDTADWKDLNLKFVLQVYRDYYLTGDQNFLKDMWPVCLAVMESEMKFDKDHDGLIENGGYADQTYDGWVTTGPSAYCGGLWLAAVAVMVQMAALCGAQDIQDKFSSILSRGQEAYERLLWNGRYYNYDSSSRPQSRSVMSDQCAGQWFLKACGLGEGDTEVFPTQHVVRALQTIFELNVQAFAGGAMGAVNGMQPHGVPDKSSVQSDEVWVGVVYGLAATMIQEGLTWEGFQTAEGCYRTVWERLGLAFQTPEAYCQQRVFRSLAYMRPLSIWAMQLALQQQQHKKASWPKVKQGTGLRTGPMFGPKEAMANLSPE
inactive: erlotinib 0.063 | [1] 0.095 | [2] 0.04 | [3] 0.01 | [4] 0.033 | [5] -0.023 | [7] 0.028 | [8] 0.034 | [9] 0.104 | IRAK-1-4 Inhibitor I -0.082 | ibrutinib -0.027 | [10] -0.073 | [11] 0.048 | [12] 0.326 | pinometostat 0.121 | [14] 0.003 | [15] -0.003

FCF1 (UniProt Q9Y324)
UniProt Q9Y324, sequence (Q9Y324 whole entry, looked up): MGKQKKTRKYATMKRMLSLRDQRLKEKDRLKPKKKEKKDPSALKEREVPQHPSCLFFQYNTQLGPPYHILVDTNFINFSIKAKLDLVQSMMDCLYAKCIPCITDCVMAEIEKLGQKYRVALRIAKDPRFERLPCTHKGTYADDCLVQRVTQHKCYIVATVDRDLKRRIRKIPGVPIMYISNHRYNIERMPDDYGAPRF
active: [15] -1.04
inactive: [2] -0.392 | [6] -0.075 | [8] 0.034 | [9] -0.138 | IRAK-1-4 Inhibitor I -0.083 | ralimetinib 0.223 | [11] 0.032 | [13] 0.074 | pinometostat 0.334

HSPA8 (UniProt E9PN89)
inactive: erlotinib 0.051 | [1] -0.193 | [2] -0.191 | [3] -0.061 | [4] 0.358 | [5] 0.06 | [7] -0.133 | [8] 0.267 | [9] -0.027 | IRAK-1-4 Inhibitor I -0.032 | ibrutinib -0.069 | [10] -0.145 | [11] 0.127 | [12] 0.085 | pinometostat -0.004 | [14] 0.07 | [15] 0.043
